Assay results from PubChem BioAssay.
The source made the active and inactive calls.

How the values were obtained:
Albumin (Bos taurus) = Albumin (Bos taurus) (UniProt P02769); test: bovine serum albumin binders on microarray, profiling panel, artefact control for SMM control protein annotation, biochemical, small-molecule microarray, Alexa647 label, 635/667 nm fluorescence (AID 1118); details: BSA-A647 binding, fluorescence 635 nm, higher = more signal;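 also: score merges 667 nm emission intensity and signal-to-noise per printed compound spot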
Albumin (Bos taurus), sequence (P02769 whole entry, looked up): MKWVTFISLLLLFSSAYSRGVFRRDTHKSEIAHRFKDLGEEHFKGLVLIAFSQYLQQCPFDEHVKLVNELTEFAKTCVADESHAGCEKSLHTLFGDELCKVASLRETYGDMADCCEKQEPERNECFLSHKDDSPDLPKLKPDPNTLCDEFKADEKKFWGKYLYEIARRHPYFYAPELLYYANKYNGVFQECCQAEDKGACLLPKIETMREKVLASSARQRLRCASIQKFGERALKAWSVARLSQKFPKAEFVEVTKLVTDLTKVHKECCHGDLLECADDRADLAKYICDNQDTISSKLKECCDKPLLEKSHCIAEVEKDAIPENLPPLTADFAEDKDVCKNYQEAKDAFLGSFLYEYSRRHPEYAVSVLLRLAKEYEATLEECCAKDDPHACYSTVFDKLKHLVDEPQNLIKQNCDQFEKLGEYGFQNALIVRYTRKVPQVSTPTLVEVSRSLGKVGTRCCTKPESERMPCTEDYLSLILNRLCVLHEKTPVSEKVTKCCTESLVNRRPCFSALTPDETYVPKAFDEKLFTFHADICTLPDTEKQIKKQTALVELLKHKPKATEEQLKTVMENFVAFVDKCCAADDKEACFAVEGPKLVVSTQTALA

[1] = small-molecule microarray binders of probe aXIP, primary screen, biochemical, NeuroSMM set, 635/667 nm fluorescence (AID 1119); details: higher = more signal, called active from +8 up or from −8 down;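 also: probe is the protein aXip251-270 applied at 1 µg/mL to compound-printed slides; binding of probe to printed compounds measured as 667 nm fluorescence plus signal to noise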
[2] = small-molecule binders of probe aNOTCH3, primary screen, biochemical, small-molecule microarray, 635/667 nm fluorescence (AID 1120); details: higher = more signal;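 also: probe is a biotin-tagged antibody raised against NOTCH3 rather than NOTCH3 protein; score merges spot fluorescence near 667 nm with spot signal to noise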
[3] = small-molecule binders of probe aNOTCH2, primary screen, biochemical, small-molecule microarray, 635/667 nm fluorescence (AID 1121); details: higher = more signal;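 also: score merges feature fluorescence read at 667 nm with its signal to noise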
[4] = target: Carbonic anhydrase 2 (Homo sapiens) (UniProt P00918); test: CAII small-molecule binders, profiling panel, biochemical, small-molecule microarray, Alexa647-labelled CAII (AID 1122); details: CAII-A647 binding fluorescence, higher = more signal
[5] = COS7 lysate on small-molecule microarray, probe aHis, 635 nm (AID 1123); details: COS7 cell lysate, fluorescence, higher = more signal;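 also: z-score combines 667nm fluorescence intensity with signal-to-noise per printed compound spot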
[6] = compound binding in COS7 lysate, probe aLAP1, primary screen, cell lysate, small-molecule microarray (AID 1124); details: probe aLAP1, fluorescence, higher = more signal;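 also: lysate comes from COS7 cells expressing LAP1 and is applied at 0.3 µg/mL; score merges spot fluorescence near 667 nm with signal-to-noise over triplicate slides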
Sam68 (KHDRBS1) = test: Sam68 small-molecule binders, primary screen, biochemical, small-molecule microarray, 635 nm fluorescence (AID 1125); details: small-molecule microarray binding, higher = more signal;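 also: score merges 667 nm channel intensity with signal to noise over triplicate slides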
[7] = system: Chordin-like protein 2 (CHRDL2); test: CHRDL2 small-molecule binders, primary screen, biochemical, small-molecule microarray, 635 nm fluorescence (AID 1126); details: small-molecule microarray binding, fluorescence 635 nm; higher = more signal;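 also: printed compound slides probed with Chrdl2 protein at 4 µg/mL for 1 h at 4 C; score merges 667 nm emission intensity with signal to noise over three replicate slides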
[8] = target: Concanavalin-A (Canavalia ensiformis) (UniProt P02866); test: ConA small-molecule binders, primary screen, artefact control for SMM control protein annotation, biochemical, small-molecule microarray, Alexa647 label, 635 nm (AID 1127); details: ConA-A647 binding fluorescence, higher = more signal;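 also: z combines 667 nm emission intensity with signal-to-noise across three replicate slides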
Concanavalin-A (Canavalia ensiformis), sequence (P02866 whole entry, looked up): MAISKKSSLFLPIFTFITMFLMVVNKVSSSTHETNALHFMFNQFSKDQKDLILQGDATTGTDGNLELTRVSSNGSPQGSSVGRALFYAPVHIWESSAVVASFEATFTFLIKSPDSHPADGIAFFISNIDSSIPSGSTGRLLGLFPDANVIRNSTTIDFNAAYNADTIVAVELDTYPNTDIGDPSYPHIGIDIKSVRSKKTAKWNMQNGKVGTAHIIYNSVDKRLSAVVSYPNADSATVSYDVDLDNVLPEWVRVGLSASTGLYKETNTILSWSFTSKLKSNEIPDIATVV

[9] = anti-His antibody binders, primary screen, artefact control for SMM control protein annotation, biochemical, small-molecule microarray, 635 nm fluorescence (AID 1128); details: anti-His Alexa647 antibody binding, higher = more signal;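 also: score merges feature fluorescence with signal-to-noise for each printed compound spot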
[10] = system: Human papillomavirus type 1a E7 protein (residues 1-88); test: HPV1a E7 small-molecule binders, primary screen, biochemical, small-molecule microarray, residues 1-88, 635 nm (AID 1129); details: small-molecule microarray binding, fluorescence 635 nm; higher = more signal
[11] = target: Focal adhesion kinase 1 (Homo sapiens) (UniProt Q05397); test: small-molecule microarray binders of FAK, primary screen, biochemical, 635/667 nm fluorescence, BSA, DTT (AID 1130); details: PTK2 binding, 635 nm fluorescence, higher = more signal;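 also: composite of spot emission at 667 nm and signal to noise over triplicate slides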
Focal adhesion kinase 1 (Homo sapiens), sequence (Q05397 whole entry, looked up): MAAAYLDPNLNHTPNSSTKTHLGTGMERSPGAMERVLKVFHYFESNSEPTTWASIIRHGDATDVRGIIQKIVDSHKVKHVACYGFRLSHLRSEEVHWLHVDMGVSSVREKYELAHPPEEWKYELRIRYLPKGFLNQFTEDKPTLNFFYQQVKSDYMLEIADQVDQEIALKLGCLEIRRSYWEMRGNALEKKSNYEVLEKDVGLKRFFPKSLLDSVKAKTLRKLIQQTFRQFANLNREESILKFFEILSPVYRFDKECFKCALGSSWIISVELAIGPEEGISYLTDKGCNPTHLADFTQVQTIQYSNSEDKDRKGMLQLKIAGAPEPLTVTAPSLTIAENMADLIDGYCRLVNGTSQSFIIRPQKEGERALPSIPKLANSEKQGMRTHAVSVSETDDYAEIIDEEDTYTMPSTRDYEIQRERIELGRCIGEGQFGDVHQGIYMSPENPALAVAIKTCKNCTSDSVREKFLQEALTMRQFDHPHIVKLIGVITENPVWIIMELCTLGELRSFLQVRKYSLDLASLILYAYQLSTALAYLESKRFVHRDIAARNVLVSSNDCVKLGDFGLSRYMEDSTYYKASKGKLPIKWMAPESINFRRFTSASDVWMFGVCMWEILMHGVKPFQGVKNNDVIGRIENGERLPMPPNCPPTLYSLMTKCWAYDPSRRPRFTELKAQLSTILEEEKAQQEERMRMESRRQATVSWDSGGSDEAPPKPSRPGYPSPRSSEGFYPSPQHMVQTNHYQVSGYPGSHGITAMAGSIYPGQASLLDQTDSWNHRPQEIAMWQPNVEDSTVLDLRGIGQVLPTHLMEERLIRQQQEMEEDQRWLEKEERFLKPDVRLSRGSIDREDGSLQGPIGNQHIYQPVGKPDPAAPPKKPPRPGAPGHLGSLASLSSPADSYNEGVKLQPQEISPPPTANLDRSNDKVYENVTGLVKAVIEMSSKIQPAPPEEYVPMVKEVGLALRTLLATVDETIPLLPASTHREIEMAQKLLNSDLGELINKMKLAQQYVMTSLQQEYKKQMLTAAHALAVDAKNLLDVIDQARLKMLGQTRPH

[12] = system: Fibrinogen (Alexa647-labelled); test: fibrinogen binders on compound microarrays, profiling panel, artefact control for SMM control-protein annotation, biochemical, small-molecule microarray, 635/667 nm fluorescence (AID 1131); details: fibrinogen-A647 binding fluorescence, higher = more signal;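 also: z-score merges 667 nm fluorescence with per-spot signal-to-noise over triplicate slides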
[13] = target: Follistatin (Homo sapiens) (UniProt P19883); test: follistatin binders on small-molecule microarrays, primary screen, biochemical, small-molecule microarray, 635/667 nm fluorescence (AID 1132); details: FST binding, 635 nm fluorescence, higher = more signal
Follistatin (Homo sapiens), sequence (P19883 whole entry, looked up): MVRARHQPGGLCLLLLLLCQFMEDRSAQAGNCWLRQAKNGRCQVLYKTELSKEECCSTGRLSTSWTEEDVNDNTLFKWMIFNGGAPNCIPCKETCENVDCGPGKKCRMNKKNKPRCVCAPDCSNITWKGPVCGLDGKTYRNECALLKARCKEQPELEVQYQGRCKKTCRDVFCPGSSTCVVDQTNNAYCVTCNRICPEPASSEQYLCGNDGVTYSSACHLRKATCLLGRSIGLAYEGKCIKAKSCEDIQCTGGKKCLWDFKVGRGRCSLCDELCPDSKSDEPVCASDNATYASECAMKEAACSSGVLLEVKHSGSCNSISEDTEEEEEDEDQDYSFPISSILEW

[14] = target: Fibroblast growth factor 2 (Homo sapiens) (UniProt P09038); test: FGF2 binders on small-molecule microarrays, primary screen, biochemical, small-molecule microarray, 635/667 nm fluorescence (AID 1133); details: small-molecule microarray binding, FGF2, fluorescence 635/667; higher = more signal
Fibroblast growth factor 2 (Homo sapiens), sequence (P09038 whole entry, looked up): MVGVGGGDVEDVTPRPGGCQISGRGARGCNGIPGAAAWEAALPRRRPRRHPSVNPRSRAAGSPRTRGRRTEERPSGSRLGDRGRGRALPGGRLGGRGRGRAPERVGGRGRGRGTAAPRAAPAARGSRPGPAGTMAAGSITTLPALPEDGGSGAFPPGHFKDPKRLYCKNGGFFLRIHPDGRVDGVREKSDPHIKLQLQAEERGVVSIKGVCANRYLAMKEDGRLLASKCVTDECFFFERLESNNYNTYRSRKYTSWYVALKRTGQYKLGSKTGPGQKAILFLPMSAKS

[15] = mitochondrial membrane potential change in A549 cells, profiling panel, cell-based, JC-1 fluorescence, basal, 24 h, 100 nL (AID 1138); details: higher = more signal;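 also: A549 lung adenocarcinoma cells under basal conditions with no added stimulus; test concentration not given here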
Lefty1 = Lefty1 binders on small-molecule microarrays, primary screen, biochemical, small-molecule microarray, 635/667 nm fluorescence (AID 1139); details: small-molecule microarray binding, fluorescence 635/667; higher = more signal
[16] = system: wheat germ agglutinin (Triticum aestivum), Alexa647-labelled; test: wheat germ agglutinin binders on compound microarrays, profiling panel, artefact control for SMM control-protein annotation, biochemical, small-molecule microarray, 635/667 nm fluorescence (AID 1140); details: WGA-A647 binding, 635 nm fluorescence, higher = more signal;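 also: score merges 667 nm feature emission with signal to noise over triplicate slides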
[17] = target: Luciferin 4-monooxygenase (Photinus pyralis) (UniProt P08659); test: firefly luciferase enzyme inhibitors, primary screen, biochemical, luminescence, purified enzyme, 2006 set (AID 1141); details: SteadyGlo luminescence, 30 min, higher = more signal, called active from +8 up or from −8 down;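 also: cell-free assay with purified firefly luciferase at 100 ng per well in PBS; test concentration not given here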
Luciferin 4-monooxygenase (Photinus pyralis), sequence (P08659 whole entry, looked up): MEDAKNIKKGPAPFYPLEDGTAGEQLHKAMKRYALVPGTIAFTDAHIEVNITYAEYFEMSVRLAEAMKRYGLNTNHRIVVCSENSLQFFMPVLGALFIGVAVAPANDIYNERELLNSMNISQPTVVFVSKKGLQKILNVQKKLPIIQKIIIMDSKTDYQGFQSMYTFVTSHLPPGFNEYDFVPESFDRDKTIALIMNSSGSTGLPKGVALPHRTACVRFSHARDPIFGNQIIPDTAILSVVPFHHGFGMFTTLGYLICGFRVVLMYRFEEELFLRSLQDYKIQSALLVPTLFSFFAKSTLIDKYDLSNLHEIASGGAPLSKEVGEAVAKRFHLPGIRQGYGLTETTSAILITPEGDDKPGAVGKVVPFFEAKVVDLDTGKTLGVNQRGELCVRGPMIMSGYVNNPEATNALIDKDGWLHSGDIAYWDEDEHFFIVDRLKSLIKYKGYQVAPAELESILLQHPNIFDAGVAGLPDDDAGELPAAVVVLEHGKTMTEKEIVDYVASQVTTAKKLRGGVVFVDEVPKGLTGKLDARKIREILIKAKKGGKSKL

C#CCCCON=C1C[C@@H](O)[C@@H](O)[C@@H]2[C@@H]3C(=O)N(CCC(=O)OCC)C(=O)[C@@H]3CC[C@H]12
composite z-score (Albumin (Bos taurus)): 0.356
composite Z-score [1]: 0.269 (inactive)
composite z-score [2]: -0.042
composite z-score [3]: -0.0837
composite z-score [4]: 0.222
composite z-score [5]: 0.769
composite z-score [6]: 0.613
composite z-score (Sam68 (KHDRBS1)): 1.32
composite z-score [7]: 0.247
composite z-score [8]: 1.07
composite z-score [9]: 0.997
composite z-score [10]: 0.929
composite z-score [11]: -0.0834
composite z-score [12]: 0.375
composite z-score [13]: 1.06
composite z-score [14]: 0.613
z-score [15]: 0.317
composite z-score (Lefty1): 0.861
composite z-score [16]: 0.101
z-score [17]: -0.891 (inactive)

CCOC(=O)[C@H](CC(C)C)NC(=O)CCC1CC(OC(=O)NCc2cccc3ccccc23)CC2(CCCC(COC(=O)NCCC(C)C)O2)O1 (stereo not given in full)
composite z-score (Albumin (Bos taurus)): 0.352
composite Z-score [1]: -0.136 (inactive)
composite z-score [2]: -0.147
composite z-score [3]: -0.153
composite z-score [4]: 0.562
composite z-score [5]: 0.795
composite z-score [6]: -0.104
composite z-score (Sam68 (KHDRBS1)): -0.0361
composite z-score [7]: 0.443
composite z-score [8]: 0.0178
composite z-score [9]: -0.121
composite z-score [10]: 0.572
composite z-score [11]: -0.394
composite z-score [12]: 0.123
composite z-score [13]: 0.364
composite z-score [14]: 0.92
z-score [15]: 0.652
composite z-score (Lefty1): 0.606
composite z-score [16]: 0.0877
z-score [17]: -0.0038 (inactive)

C=CC[C@@H]1C=C[C@H](ON=C(C)CCN2CCc3nc(-c4ccccc4)c(-c4ccccc4)cc3C2)[C@@H](CO)O1
composite z-score (Albumin (Bos taurus)): 0.585
composite Z-score [1]: 0.364 (inactive)
composite z-score [2]: -0.0362
composite z-score [3]: -0.0995
composite z-score [4]: 0.1
composite z-score [5]: 1.6
composite z-score [6]: -0.0995
composite z-score (Sam68 (KHDRBS1)): 1.31
composite z-score [7]: 0.321
composite z-score [8]: 0.967
composite z-score [9]: 0.133
composite z-score [10]: 0.876
composite z-score [11]: -0.372
composite z-score [12]: 0.727
composite z-score [13]: 0.787
composite z-score [14]: 0.362
z-score [15]: 2.3
composite z-score (Lefty1): 0.736
composite z-score [16]: 0.169
z-score [17]: -0.118 (inactive)

COC(=O)CC=C[C@@H](C)[C@@H](C=NOC(C)CN1CCCc2nc(C)c(C)cc21)OC (stereo not given in full)
composite z-score (Albumin (Bos taurus)): 0.0374
composite Z-score [1]: 0.0236 (inactive)
composite z-score [2]: 0.0833
composite z-score [3]: -0.176
composite z-score [4]: -0.0864
composite z-score [5]: 0.132
composite z-score [6]: -0.201
composite z-score (Sam68 (KHDRBS1)): 0.263
composite z-score [7]: 0.377
composite z-score [8]: 0.458
composite z-score [9]: 0.333
composite z-score [10]: 0.464
composite z-score [11]: 0.0673
composite z-score [12]: 0.233
composite z-score [13]: 0.6
composite z-score [14]: 0.604
z-score [15]: -0.27
composite z-score (Lefty1): 0.677
composite z-score [16]: -0.0665
z-score [17]: 0.423 (inactive)

CO[C@@H]1COC(=O)CC=C[C@H](C)[C@H](OC)COC(=O)[C@H](C)NC(=O)CC=C[C@H]1C
composite z-score (Albumin (Bos taurus)): -0.837
composite Z-score [1]: 1.11 (inactive)
composite z-score [2]: -0.0043
composite z-score [3]: -0.118
composite z-score [4]: -0.481
composite z-score [5]: -0.448
composite z-score [6]: -0.134
composite z-score (Sam68 (KHDRBS1)): 0.786
composite z-score [7]: 0.896
composite z-score [8]: -1.76
composite z-score [9]: -0.347
composite z-score [10]: -1.35
composite z-score [11]: -0.289
composite z-score [12]: -0.394
composite z-score [13]: 1.41
composite z-score [14]: 0.628
z-score [15]: 0.239
composite z-score (Lefty1): 1.64
composite z-score [16]: -0.54
z-score [17]: -0.304 (inactive)

CCc1cc2c(nc1CC)CCN(CCC(C)=NO[C@H](C)c1cn([C@H](CO)Cc3ccccc3)nn1)C2
composite z-score (Albumin (Bos taurus)): 0.867
composite Z-score [1]: -0.51 (inactive)
composite z-score [2]: 0.189
composite z-score [3]: -0.101
composite z-score [4]: 0.0934
composite z-score [5]: 0.287
composite z-score [6]: 0.022
composite z-score (Sam68 (KHDRBS1)): 0.708
composite z-score [7]: 0.357
composite z-score [8]: -0.0875
composite z-score [9]: 1.08
composite z-score [10]: 0.282
composite z-score [11]: 0.119
composite z-score [12]: 0.408
composite z-score [13]: 0.672
composite z-score [14]: 0.884
z-score [15]: 0.085
composite z-score (Lefty1): 0.531
composite z-score [16]: 0.55
z-score [17]: -0.378 (inactive)

CCN1C(=O)[C@@H]2[C@H]3C(=CC[C@@H]2C1=O)C1(OCCCO1)[C@H]1O[C@H]1[C@H]3O
composite z-score (Albumin (Bos taurus)): 0.488
composite Z-score [1]: 0.369 (inactive)
composite z-score [2]: 0.162
composite z-score [3]: -0.0948
composite z-score [4]: 0.429
composite z-score [5]: 2.12
composite z-score [6]: 0.251
composite z-score (Sam68 (KHDRBS1)): 1.29
composite z-score [7]: 0.333
composite z-score [8]: 1
composite z-score [9]: 0.841
composite z-score [10]: 1.04
composite z-score [11]: 0.162
composite z-score [12]: 0.982
composite z-score [13]: 1.12
composite z-score [14]: 0.944
z-score [15]: -2.41
composite z-score (Lefty1): 0.946
composite z-score [16]: 0.692
z-score [17]: -26.1 (active)

CCc1cc2c(nc1CC)CCN(CCC(C)=NO[C@@H](C)c1cn([C@H](CO)Cc3ccccc3)nn1)C2
composite z-score (Albumin (Bos taurus)): -0.0957
composite Z-score [1]: 0.117 (inactive)
composite z-score [2]: -0.0072
composite z-score [3]: -0.0956
composite z-score [4]: 0.317
composite z-score [5]: -0.0909
composite z-score [6]: 0.12
composite z-score (Sam68 (KHDRBS1)): -0.0161
composite z-score [7]: 0.231
composite z-score [8]: 0.0209
composite z-score [9]: 1.62
composite z-score [10]: -0.452
composite z-score [11]: -0.0908
composite z-score [12]: 0.996
composite z-score [13]: 0.595
composite z-score [14]: 0.0391
z-score [15]: 2.07
composite z-score (Lefty1): 0.529
composite z-score [16]: 0.307
z-score [17]: -0.896 (inactive)
